{"source": "PubChem BioAssay AID1578", "about": "(Sanford-Burnham Center for Chemical Genomics, 2009)", "note": "The whole screen tested about 290,000 compounds, of which about 3,000 (1%) were called active. Shown is part of a subset that was picked to be rich in actives. Values without a mark were called inactive. No stated cut-off is given here; in the data, active means inhibition mostly above about 36% (no sharp cut-off); inactive means mostly below about 34%."}
{"test": "NOD1 signaling inhibitors, primary screen, cell-based, luminescence, uHTS (AID 1578);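 further: HEK-293T reporter cells stimulated with the NOD1 agonist gamma-tri-DAP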", "conditions": "NOD1-driven NF-kB luciferase reporter cells, at 4 µM, stronger effect = higher value"}
{"smiles": "Cc1cc(C)cc(NS(=O)(=O)c2ccc3[nH]cc(C(=O)N4CCc5ccccc54)c(=O)c3c2)c1", "inhibition": "3.5%"}
{"smiles": "COc1ccc(C(=O)CSc2cc(C)nc(SCC(=O)c3ccc(C)cc3)n2)cc1", "inhibition": "63.1% (active)"}
{"smiles": "CCOC(=O)CNC(=O)CSc1ncnc2c1cnn2-c1ccccc1", "inhibition": "-10.2%"}
{"smiles": "COc1ccc(-c2[nH]ncc2CN2CCC(C(=O)N3CCOCC3)CC2)c(F)c1", "inhibition": "-28.9%"}
{"smiles": "COc1ccccc1N(C(C)=O)c1nc(C)cc(C)c1C#N", "inhibition": "-33.1%"}
{"smiles": "Cc1c(C2=CCN(S(=O)(=O)c3ccc(Br)cc3)CC2)c2ccccc2n1C", "inhibition": "0.5%"}
{"smiles": "CCN(CC)C(=O)c1ccc(-c2nnc(Nc3ccc(O)cc3)c3ccccc23)cc1", "inhibition": "43%"}
{"smiles": "Cc1cccc(C(=O)Oc2ccccc2C(=O)N2CCOCC2)c1", "inhibition": "-8.5%"}
{"smiles": "O=C(CCCN1C(=O)/C(=C/c2cccs2)SC1=S)Nc1ccccn1", "inhibition": "63.6% (active)"}
{"smiles": "COc1cccc(/C=C/c2ccc3cccc(O)c3n2)c1", "inhibition": "7.9%"}
{"smiles": "Cc1c(C)c2ccc(O)c(CN3CCCC3)c2oc1=O", "inhibition": "15.3%"}
{"smiles": "O=C(CSCc1cnn(-c2ccccc2)c1-n1cccc1)NCc1ccccn1", "inhibition": "-18.4%"}
{"smiles": "CCCCNS(=O)(=O)c1ccc2nc(SCC(=O)Nc3ccccc3)[nH]c2c1", "inhibition": "-15.3%"}
{"smiles": "CCCCNS(=O)(=O)c1ccc2nc(SCC(=O)Nc3sccc3C#N)[nH]c2c1", "inhibition": "65.5% (active)"}
{"smiles": "S=c1[nH]nc(C23CC4CC(CC(C4)C2)C3)n1Cc1ccco1", "inhibition": "1.2%"}
{"smiles": "CCOC(=O)c1cnc2ccc(OC)cc2c1NCc1ccccc1", "inhibition": "3.2%"}
{"smiles": "CCOC(=O)c1ccccc1NC(=O)c1cc2ccccc2o1", "inhibition": "-31.6%"}
{"smiles": "COc1ccccc1CNC(=O)c1cc(C(=O)CC(C)C)c[nH]1", "inhibition": "-11%"}
{"smiles": "O=C(N[C@@H]1CCC(=O)N(CC[C@H](Oc2ccccc2)c2ccccc2)CC1)OCc1ccccc1", "inhibition": "53.8%"}
{"smiles": "Cc1csc(NC(=O)c2cc3c(s2)CCC3)n1", "inhibition": "5.9%"}
{"smiles": "Cc1ccc([N+](=O)[O-])cc1N(CC(=O)NCC1CCCO1)S(C)(=O)=O", "note": "(stereo not drawn)", "inhibition": "60.2% (active)"}
{"smiles": "O=C(CSc1nnc(CNC(=O)c2c(F)cccc2F)o1)NCc1ccccc1", "inhibition": "-29.1%"}
{"smiles": "O=C1CCc2cc(S(=O)(=O)NC(Cc3ccccc3)C(=O)NC3CCCC3)ccc2N1", "note": "(stereo not drawn)", "inhibition": "-11.4%"}
{"smiles": "COc1ccccc1NC(=O)CCc1nnc2ccc(N3CCN(C)CC3)nn12", "inhibition": "-20.3%"}
{"smiles": "Cn1c(SCC(=O)c2ccc(F)cc2)nnc1-c1ccccc1N", "inhibition": "-7.5%"}
{"smiles": "CCCCOc1cccc(C(=O)NC(=S)Nc2cccc(NC(=O)c3ccccc3Cl)c2)c1", "inhibition": "-15.9%"}
{"smiles": "N#CCCN(C(=O)COc1ccc(Cl)cc1Cl)c1ccccc1", "inhibition": "-24.1%"}
{"smiles": "CC(C)c1nc2sc3c(NCc4ccco4)ncnc3c2c2c1COC(C)(C)C2", "inhibition": "64% (active)"}
{"smiles": "COC(=O)c1sc(NC(=S)NC(=O)c2cccc(Br)c2)nc1C", "inhibition": "25.2%"}
{"smiles": "COC(=O)N/N=C/c1c(C)c(C(=O)c2ccc(F)cc2)n2ccccc12", "inhibition": "-3.4%"}
{"smiles": "COc1ccccc1NC(=O)/C=C/c1ccc(OC)c(S(=O)(=O)N2CCOCC2)c1", "inhibition": "-9.3%"}
{"smiles": "O=C(Nc1ccc(Oc2cccnc2)cc1)C1CCN(Cc2ccc(F)cc2)CC1", "inhibition": "-7.5%"}
{"smiles": "COc1ccccc1-[n+]1c(C)cc(/C=C2\\Sc3ccccc3N2C)cc1C", "inhibition": "28.9%"}
{"smiles": "O=C(CSc1nnc(-c2ccco2)o1)NC(=O)Cc1ccccc1", "inhibition": "-4.5%"}
{"smiles": "N#Cc1c(-c2ccccc2)cc(-c2ccccc2)nc1SCCC(=O)O", "inhibition": "3.1%"}
{"smiles": "Cc1nc2ccccc2nc1CSc1nnc(N)s1", "inhibition": "-18%"}
{"smiles": "CC(C)(C)C1=CC(=O)C(N2CCOCC2)=CC1=O", "inhibition": "3.6%"}
{"smiles": "O=C(Nc1ccc(NC(=O)c2ccccc2Cl)cc1)c1cccnc1", "inhibition": "-48.1%"}
{"smiles": "Cc1cccc(N2C(=O)c3cccc4c(N)ccc(c34)C2=O)c1", "inhibition": "26.2% (active)"}
{"smiles": "Cc1ccc(S(=O)(=O)Nc2nc3ccccc3nc2N2CCN(c3ccccc3F)CC2)cc1", "inhibition": "5.2%"}
{"smiles": "Cc1cc(C)[n+](-c2ccc(C(C)C)cc2)c2[nH]c(=O)[nH]c(=O)c12", "inhibition": "-20.8%"}
{"smiles": "Oc1ccc(/C=N/NC(=S)N2CCOCC2)cc1", "inhibition": "4.2%"}
{"smiles": "CCN(CC)S(=O)(=O)N1CCC(C(=O)NCc2ccco2)CC1", "inhibition": "22%"}
{"smiles": "CS(=O)(=O)c1nc2ccccc2n1Cc1ccccc1", "inhibition": "13.9%"}
{"smiles": "NNC(=O)c1csc(COc2cc(Cl)cc(Cl)c2)n1", "inhibition": "-9.6%"}
{"smiles": "CCOC(=O)N1CCC(NC(=S)Nc2ccc3nc(N4CCN(C)CC4)cc(C)c3c2)CC1", "inhibition": "3.9%"}
{"smiles": "CCSC(=S)c1c(C)[nH]n(-c2ccccc2)c1=O", "inhibition": "1.7%"}
{"smiles": "CC(C)c1cccc(C(C)C)c1NC(=O)CN1CCCC1", "inhibition": "-21.2%"}
{"smiles": "CCN(CC)CCn1c(NC(=O)c2ccccc2O)nc2ccccc21", "inhibition": "19%"}
{"smiles": "COc1ccc(CNC(=O)Cn2cncn2)cc1OC", "inhibition": "-12.9%"}
{"smiles": "O=S(=O)(c1ccc(S(=O)(=O)N2CCC(O)CC2)cc1)N1CCCC1", "inhibition": "29.3%"}
{"smiles": "COc1ccc(-c2nn(CC(=O)Nc3ccc(Cl)c(Cl)c3)c(=O)c3ccccc23)cc1", "inhibition": "15.6%"}
{"smiles": "O=C(Nc1ccccc1)C1COc2ccccc2O1", "note": "(stereo not drawn)", "inhibition": "-21.9%"}
{"smiles": "COc1ccc(S(=O)(=O)n2c([N+](=O)[O-])cnc2C)cc1OC", "inhibition": "-2.3%"}
{"smiles": "O=C(Cc1ccc([N+](=O)[O-])cc1)NCc1ccc2c(c1)OCO2", "inhibition": "-15.5%"}
{"smiles": "CCn1c2ccccc2c2cc(/C=N/NC(=O)c3cc(O)cc(O)c3)ccc21", "inhibition": "58.8% (active)"}
{"smiles": "CCOC(=O)c1c(CN2CCN(C)CC2)n(-c2ccccc2)c2cc(Br)c(O)cc12", "inhibition": "-4%"}
{"smiles": "Cc1csc(NC(=O)c2cc3c(s2)CCCC3)n1", "inhibition": "-106%"}
{"smiles": "Cc1ccc(NC(=O)Nc2cccc(C)n2)cc1", "inhibition": "-12.5%"}
{"smiles": "COc1ccc(C(C(=O)NC2CCCCC2)N(C(=O)c2snc(C(N)=O)c2N)c2ccc(OC)cc2OC)cc1", "note": "(stereo not drawn)", "inhibition": "-7.1%"}
{"smiles": "CCC(C)(C(=O)NC1CCCCC1)N(C(=O)CNC(C)=O)c1c(C)n(C)n(-c2ccccc2)c1=O", "note": "(stereo not drawn)", "inhibition": "-13.9%"}
{"smiles": "CCC1(c2ccccc2)NC(=O)N(CC(=O)NCc2ccccc2OC)C1=O", "note": "(stereo not drawn)", "inhibition": "0.8%"}
{"smiles": "COc1cccc(NC(=O)Cc2ccc3ccccc3c2)c1", "inhibition": "15.2%"}
{"smiles": "COc1ccc2cnn(CCOc3ccccc3)c(=O)c2c1OC", "inhibition": "-63%"}
{"smiles": "O=C(Nc1ccccc1)c1ccc(Nc2c([N+](=O)[O-])cc([N+](=O)[O-])c3ccccc23)cc1", "inhibition": "-8.1%"}
{"smiles": "CCOC(=O)C1CCN(S(=O)(=O)c2c(Cl)ccc3nonc23)CC1", "inhibition": "102% (active)"}
{"smiles": "Cc1ccc(C(=O)NC2CC3CCCC(C2)N3Cc2ccccc2)cc1", "note": "(stereo not drawn)", "inhibition": "59% (active)"}
{"smiles": "CCCSC(=S)c1c(C)[nH]n(-c2ccccc2)c1=O", "inhibition": "50.5% (active)"}
{"smiles": "COCCCn1c(SCc2ccc(OC)cc2)nc2cc(OC)c(OC)cc2c1=N", "inhibition": "-11.5%"}
{"smiles": "Cc1cc(OCC(=O)N2CCN(c3ccccc3)CC2)c2c(C)cc(=O)oc2c1", "inhibition": "-49.6%"}
{"smiles": "CN(C)c1ccc(/C=C(\\C#N)c2ccccn2)cc1", "inhibition": "73.6% (active)"}
{"smiles": "Cc1ccccc1-c1cn(-c2ccccc2)c(=S)[nH]1", "inhibition": "-24.2%"}
{"smiles": "COc1cc2ccccc2cc1C(=O)Nc1ccc(N2CCN(C(=O)C(C)C)CC2)cc1", "inhibition": "17.8%"}
{"smiles": "CCOC(=O)c1ccc(NC(=S)NCCc2ccc(F)cc2)cc1", "inhibition": "72.6% (active)"}
{"smiles": "CC(C)C1CC(c2ccccc2)(C(CN)CO)CCO1", "note": "(stereo not drawn)", "inhibition": "-22.3%"}
{"smiles": "CSc1cccc(NC(=O)C(=O)NCc2ccccc2)c1", "inhibition": "-4.7%"}
{"smiles": "CCOCCCNC(=S)Nc1ccc2nc(N3CCOCC3)cc(C)c2c1", "inhibition": "-4%"}
{"smiles": "O=C(NC(=S)N1CCN(Cc2ccc3c(c2)OCO3)CC1)c1ccc(Cl)cc1", "inhibition": "-3.6%"}
{"smiles": "COCCCNC(=O)C(=O)Nc1cc2c3c(c1)CCC(=O)N3CCC2", "inhibition": "19.6%"}
{"smiles": "O=C(NC(c1ccccc1)c1ccccc1)c1cccc(S(=O)(=O)NCc2ccccc2)c1", "inhibition": "-4.9%"}
{"smiles": "O=C(Nc1ccccc1C(=O)Nc1cccnc1)c1ccccc1", "inhibition": "-11.8%"}
{"smiles": "Cc1ccc(C2(CC(=O)O)CCOC(C)(C)C2)cc1", "note": "(stereo not drawn)", "inhibition": "5.4%"}
{"smiles": "CN1/C(=C\\C(=S)NC(=O)c2ccccc2Cl)C(C)(C)c2ccccc21", "inhibition": "-48.3%"}
{"smiles": "CC(=O)c1ccc(C(=O)N2CCCC(CO)(Cc3ccccc3C)C2)s1", "note": "(stereo not drawn)", "inhibition": "-39%"}
{"smiles": "O=S(=O)(c1ccc(F)c(F)c1F)N1CCN(C(=S)NC2CC3CCC2C3)CC1", "note": "(stereo not drawn)", "inhibition": "-22.5%"}
{"smiles": "Oc1cc2c(cc1CN1CCN(c3cccc(C(F)(F)F)c3)CC1)CCC2", "inhibition": "19.7%"}
{"smiles": "O=C(NNC1=Nc2ccccc2SC1)c1ccc(Cl)cc1", "inhibition": "78.1% (active)"}
{"smiles": "CCCCn1c(SCC(=O)N2CCOCC2)nc2ccccc2c1=O", "inhibition": "-11.7%"}
{"smiles": "CCN(CC)S(=O)(=O)c1cccc(NC(=O)c2cncc(Br)c2)c1", "inhibition": "-54.6%"}
{"smiles": "COc1ccc(C(=O)NCCNc2ccc([N+](=O)[O-])cc2)cc1", "inhibition": "-51.3%"}
{"smiles": "CCN(CC)c1nc2c(c(=O)[nH]c(=O)n2C)n1CCCc1ccccc1", "inhibition": "-13.8%"}
{"smiles": "Cc1sc2ncn(CC(=O)NCCCC(=O)N3CCCCC3)c(=O)c2c1C", "inhibition": "12.4%"}
{"smiles": "COc1ccc2nc(C)c(C(N)=O)cc2c1", "inhibition": "5.9%"}
{"smiles": "O=C(C1=NNCC1c1ccccc1)C1OC1c1ccccc1", "note": "(stereo not drawn)", "inhibition": "15.8%"}
{"smiles": "O=c1cc(C(F)(F)F)[nH]c(=S)n1-c1ccccc1", "inhibition": "-3.4%"}
{"smiles": "Cc1cc(NC(=O)Nc2ccc(Cl)cc2)n(C)n1", "inhibition": "-7.2%"}
{"smiles": "CCOC(=O)c1[nH]cnc1C(=O)Nc1ccc([N+](=O)[O-])cc1", "inhibition": "-7.2%"}
{"smiles": "COc1ccc(Cl)cc1NC(=S)NCCc1c[nH]c2ccccc12", "inhibition": "-12.7%"}
